Laboratory results published in PubChem BioAssay (NCI).
Compounds without any hit were thinned out: in the full panel of roughly 83,000, 20% have a hit.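 In brief: 96-well plates, 48 h treatment, single concentration, percent growth endpoint.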 A number with no mark means an inactive call. Active and inactive are the calls of the source. How the source made its calls: active means growth percent below 10; inactive means the rest.

Assays:
Test in all cases: NCI-60 one-dose screen, 48 h (100 = growth as untreated, 0 = no growth, -100 = all killed)
Conditions in all cases: 10 µM unless noted
NCI-H23 lung = system: NCI-H23 lung
NCI-H226 lung = system: NCI-H226 lung
NCI-H322M lung = system: NCI-H322M lung
HOP-62 NSCLC = system: HOP-62 NSCLC
NCI-H460 lung = system: NCI-H460 lung
NCI-H522 lung = system: NCI-H522 lung
A549/ATCC NSCLC = system: A549/ATCC NSCLC
786-0 renal = system: 786-0 renal
COLO 205 colon = system: COLO 205 colon
DU-145 prostate = system: DU-145 prostate
K-562 leukemia = system: K-562 leukemia
MALME-3M melanoma = system: MALME-3M melanoma
MDA-MB-231 breast = system: MDA-MB-231 breast
RXF 393 renal = system: RXF 393 renal
SF-268 CNS = system: SF-268 CNS
SF-539 CNS = system: SF-539 CNS
UACC-257 melanoma = system: UACC-257 melanoma
M14 melanoma = system: M14 melanoma
HCT-15 colon = system: HCT-15 colon

Compound	growth (NCI-H23 lung)	growth (NCI-H226 lung) [%]	growth (NCI-H322M lung) [%]	growth (HOP-62 NSCLC)	growth (NCI-H460 lung)	growth (NCI-H522 lung)	growth (A549/ATCC NSCLC) [%]	growth (786-0 renal)	growth (COLO 205 colon)	growth (DU-145 prostate) [%]	growth (K-562 leukemia)	growth (MALME-3M melanoma)	growth (MDA-MB-231 breast) [%]	growth (RXF 393 renal) [%]	growth (SF-268 CNS) [%]	growth (SF-539 CNS) [%]	growth (UACC-257 melanoma) [%]	growth (M14 melanoma) [%]	growth (HCT-15 colon) [%]
COC(=O)c1ccc2c(c1)nc(-c1ccc(O)c(OC)c1)n2-c1cc(C(C)(C)C)[nH]n1	93.3%	106	103	128%	96.3%	78.7%	87.9	97.7%	120%	118	90.6%	114%	97.7	131	104	105	101	95.7	115
Nc1nc(N)c([N+](=O)[O-])c(=O)[nH]1	97.8%	102	104	84.7%	106%	103%	97.8	110%	109%	113	108%	118%	115	114	115	106	103	106	104
NNC(=O)NO	98.6%	103	93	88.9%	105%	86%	101	98.5%	111%	109	94.8%	98.6%	122	115	104	104	112	102	102
O=[P@@]1(c2ccccc2)O[C@H](COCc2ccccc2)[C@@H](OCc2ccccc2)[C@H](OCc2ccccc2)[C@H]1NCc1ccccc1	20.5%	40.6	47.9	54.3%	4.06% (active)	20.5%	13.3	13.9%	-57.2% (active)	45.7	6.58% (active)	-7.61% (active)	13.6	28.7	32.2	27.2	22.5	15.2	15.9
C[C@]12CC[C@@H]3c4ccc(O)cc4CC[C@H]3[C@@H]1CC[C@@H]2NS(=O)(=O)c1cccc(Br)c1	68.1%	60.5	70.6	-16.6% (active)	61.7%	40.4%	43.2	70.3%	64.7%	75	30.1%	63.2%	71.1	42.6	59.7	85.6	80.3	68.9	50.9
Nc1ccc2c(c1)/C(=N/O)c1cc([N+](=O)[O-])ccc1-2	71.5%	76.3	42	91.7%	27.3%	55.1%	49.2	63.1%	104%	46.4	22.9%	57.9%	91.7	85	62.6	60.1	81	49.4	61.2
COc1ccc(-c2nn(-c3cccc(Cl)c3)cc2C2CC(c3ccccc3)=NN2C(C)=O)cc1 (stereo not drawn)	84.2%	37.9	76.8	-18.1% (active)	39.6%	60.9%	67.6	72.2%	81.6%	72.2	96.1%	46.8%	72.9	54.4	66.9	50.6	86.2	89.2	86
Cc1cc(O)c2c(c1)C[C@H]1[C@@H]3CC[C@H]4CC(=O)CC[C@]4(C)[C@H]3CC(=O)[C@]21C	77.3%	94.6	104	123%	99.2%	73.9%	77	87.8%	104%	85.2	53.3%	92.8%	86	94.1	87.6	73.3	100	80.9	45.3
O=C(OCCBr)c1ccc(Cl)c([N+](=O)[O-])c1	104%	126	28.6	131%	103%	8.61% (active)	104	102%	106%	14.6	82.9%	97.2%	92	132	100	102	86.8	91.8	90.9
O=C(Nc1ccc(OCc2nnc(-c3ccccc3)o2)c(F)c1)Nc1ccc(Cl)c(C(F)(F)F)c1	8.65% (active)	59.3	28.8	13.6%	-0.0623% (active)	13.9%	11.6	53.2%	-46.3% (active)	10	12.9%	8.78% (active)	29.3	45.9	36.2	36.1	28.3	23.8	11.8
C[n+]1ccc(C#N)c2ccccc21	94.7%	93.3	98	94.4%	109%	68.2%	106	90.2%	48.8%	91.8	84.8%	26.7%	101	78.8	92	99.5	110	98.6	88.4
CCN(CC)c1ccc(N=Nc2cc(Cl)ccc2Cl)c(NC(=O)CCC(=O)O)c1	101%	98.1	111	86.6%	108%	106%	101	108%	106%	108	98.8%	91.8%	81.4	116	105	79.9	117	101	89.5
CC(C)(C)c1cc(O)c(O)c(C(C)(C)C)c1	48.4%	75.6	63.5	64.7%	14.7%	0.232% (active)	20.9	52.2%	64.9%	68.7	3.38% (active)	67%	61.1	65	53.2	40.6	80.5	51.9	26.7
CCCCCCOc1ccc(/C=N/NC(N)=S)cc1	54.3%	66	122	100%	92.6%	-64% (active)	88.3	9.39% (active)	50.2%	71.9	17.8%	17.9%	29.5	22.6	47.2	16.5	48.2	44.6	33.9
Oc1[nH]c2ccccc2c1/C=c1/ccc2c(c1)N=C(c1cc(F)cc(F)c1)N=2	64.3%	85.4	83.1	101%	56.9%	59.7%	66.5	64.2%	96%	72.1	12.8%	101%	53.8	78.5	80.8	90.7	98.7	–	31.5
CN(C)c1nc(-c2ccco2)n2nc(-c3ccco3)cc2n1	87.9%	87.1	94	90.6%	95.5%	94.8%	92.9	97.2%	116%	121	101%	131%	74.2	106	118	94.7	106	99.7	78.1
